Screening data: PubChem, Buhrlage Lab, Dana-Farber Cancer Institute and Novartis Institutes for BioMedical Research (Cambridge, Mass)
USP8 inh: blocks human USP8 ubiquitin-rhodamine cleavage | purified USP8, Ub-rhodamine cleavage fluorescence, 30 min | actives 4.2% (n = 47,000) | inhibition, % at 20 µM
USP17 inh: human USP17-like deubiquitinase inhibition | A8MUK1 | purified USP17, Ub-rhodamine cleavage fluorescence, 3 h | inhibition, % at 50 µM | actives 6.5% (n = 47,000) | AID 1645855
OTUD3 block: human OTUD3 deubiquitinase inhibition; Q5T2D3; purified OTUD3, Ub-rhodamine fluorescence, 2 h; inhibition, % at 25 µM; actives 0.7% (n = 47,000)
USP30 inh: human USP30 deubiquitinase inhibition; purified USP30, Ub-rhodamine cleavage fluorescence; AID 1645860; inhibition, % at 25 µM; actives 5.3% (n = 47,000); Q70CQ3
Target sequence (Q70CQ3 whole entry, looked up): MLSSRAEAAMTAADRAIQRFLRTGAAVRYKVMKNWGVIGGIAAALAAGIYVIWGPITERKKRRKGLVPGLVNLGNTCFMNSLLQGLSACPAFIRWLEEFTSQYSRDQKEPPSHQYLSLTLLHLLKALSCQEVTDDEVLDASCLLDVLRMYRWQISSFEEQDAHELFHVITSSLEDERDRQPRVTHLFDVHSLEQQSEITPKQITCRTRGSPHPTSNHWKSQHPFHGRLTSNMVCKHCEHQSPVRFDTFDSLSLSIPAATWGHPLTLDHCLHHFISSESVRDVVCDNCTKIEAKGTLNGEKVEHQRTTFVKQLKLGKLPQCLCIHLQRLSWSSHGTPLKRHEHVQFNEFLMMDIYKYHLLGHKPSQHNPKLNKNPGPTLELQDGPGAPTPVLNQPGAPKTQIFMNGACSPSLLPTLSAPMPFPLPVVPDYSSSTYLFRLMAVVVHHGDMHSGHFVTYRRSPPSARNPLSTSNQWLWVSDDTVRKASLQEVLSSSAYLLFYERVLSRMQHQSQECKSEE
USP28 block: human USP28 deubiquitinase inhibition; AID 1645857; actives 3% (n = 47,000); inhibition, % at 25 µM; purified USP28, Ub-rhodamine cleavage fluorescence, 30 min; Q96RU2
* = called active by the depositor; · = no result given. Most compounds without a hit are left out; they make up all but 13% or so of the library. Cut-off read from the data, not from the text of the source: active = inhibition above about 30%; inactive = the rest.

SMILES | USP8 inh | USP17 inh | OTUD3 block | USP30 inh | USP28 block
Cc1nc(C2CN(Cc3ccc4c(c3)OCCO4)CCO2)cc(=O)[nH]1 (configuration not stated) | 4 | 8 | 11 | 12 | 3
NS(=O)(=O)c1ccc(NC(=O)Cn2cnc3cc([N+](=O)[O-])ccc3c2=O)cc1 | 55* | 59* | 18 | 20 | 41*
O=C(CCc1nnc2n(Cc3ccccc3)c(=O)c3ccccc3n12)N1CCCC1 | 0 | 6 | 5 | 17 | 7
COc1cccc(CN2C(=O)c3cc4occc4n3CC2(C)C(=O)NC2CCCCCC2)c1 (configuration not stated) | 5 | 6 | -25 | -148 | -11
O=C(NCc1ccc(Cl)cc1)N1CCc2ccccc2C1 | 10 | 27 | 0 | 21 | 7
COc1ccc2cc(CNCCN3CCOCC3)c(=O)[nH]c2c1 | -6 | -27 | -20 | -147 | -33
Cc1nn(-c2ccc(Cl)cc2)c2[nH]c(=O)c(CNCCc3ccccc3)cc12 | 78* | 12 | -9 | -16 | 4
O=C(Nc1ccncc1)c1nn(-c2ccc(F)cc2)c2c1CCCCC2 | -4 | -11 | -5 | 9 | 20
O=C(OCc1c(F)cccc1Cl)c1c2c(nc3ccccc13)CCC2 | 28 | 44* | 25 | 25 | 34*
O=C(CSc1nnc2n(-c3ccccc3)c(=O)c3c4c(sc3n12)CN(Cc1ccccc1)CC4)c1ccc(Cl)cc1 | -9 | -35 | -51 | -262 | -45
O=C(Nc1ccccc1F)c1nc(-c2cn(-c3ccc(F)cc3)nn2)no1 | 90* | -4 | -5 | -17 | 15
c1ccc(CSc2ccc3nnc(-c4cccnc4)n3n2)nc1 | -173 | -17 | 0 | 0 | -3
O=C(Nc1ccc2c(c1)OCCO2)c1cccc2nc3ccccc3nc12 | 37* | 41* | 31* | 75* | 30
Cc1nc2c(nnn2C[C@@H]2CCCN(C(=O)c3cc(F)cc(F)c3)C2)c(=O)[nH]1 | 0 | 0 | 2 | -72 | -5
O=C(C[n+]1cc(-c2ccccc2)n2c1CCC2)c1cccc([N+](=O)[O-])c1 | -116 | -11 | 15 | 31* | 15
COC(=O)C1CCN(C(=O)CC[C@H]2CNC(=O)[C@@H]3[C@@H](CCN3C3CCCCC3)N2C)CC1 | 28 | -50 | 9 | -13 | 31*
CSc1nc2ncn(CC(=O)Nc3cc(C)cc(C)c3)c(=O)c2s1 | -16 | 16 | -42 | -140 | -37
C=C(CCC(C)(C)/C=C/CC/C(C)=C/COC(COP(=O)(O)O[C@@H]1OC(C(N)=O)[C@@](C)(O)[C@H](OC(N)=O)C1O[C@@H]1OC(CO[C@@H]2OC(CO)[C@H](O)[C@H](O)C2O)[C@H](O[C@@H]2OC(CO)[C@H](O[C@@H]3OC(C(=O)NC4=C(O)CCC4=O)[C@H](O)[C@H](O)C3O)[C@H](O)C2NC(C)=O)C(O)[C@@H]1NC(C)=O)C(=O)O)CC1C(=C)CCCC1(C)C (some centres not stated) | -91 | -8 | -16 | -137 | 44*
Fc1cccc(Cc2nn[nH]n2)c1 | 25 | 6 | 10 | 18 | 3
c1cncc(-c2cnc3sc(NCC4CC4)nn23)c1 | -26 | -11 | 6 | 0 | 5
Cc1ccc(C(=O)NC(C)c2nc3ccccc3n2CC(=O)N2CCc3ccccc32)cc1 (configuration not stated) | 63* | 76* | -38 | 63* | 25
CC(C)Cn1c(CNC(=O)c2ccccc2F)nnc1SCC(=O)N1CCOCC1 | -2 | 8 | 14 | 19 | 9
CCN1CCN(c2nc(F)c3c(c2F)S(=O)(=O)CCN3Cc2ccccc2)CC1 | -2 | 10 | 6 | -7 | 7
COc1ccc(-c2nn(-c3ccccc3)cc2C(=O)Nc2ccc(N3CCOCC3)cc2)cc1 | 61* | 18 | 10 | 10 | 0
Fc1cnc(N2CCC3(CC2)CCn2c(-c4ccccc4)cnc23)nc1 | -1 | -21 | 0 | 0 | 7
SMILES | USP8 inh | USP17 inh | OTUD3 block | USP30 inh | USP28 block
Cc1ccccc1OCCN1C(=O)C2CN(C(N)=O)CCN2C1=O (configuration not stated) | 42* | 12 | 13 | 31* | 14
CCc1ccc(-n2ccc(=O)c(-c3nc(-c4cccc(F)c4)no3)n2)cc1 | 34* | · | 3 | 23 | -2
CC1Oc2ccccc2C(=O)N(Cc2ccccc2)C1=O (configuration not stated) | 18 | 20 | 22 | 32* | 33*
O=C(COc1ccccc1)Nc1ccc2c(c1)CN(C(=O)c1ccco1)CC2 | -7 | 7 | -6 | -5 | 26
O=C(Cn1c(=O)ccn(Cc2ccc(F)cc2)c1=O)Nc1ccc(F)cc1 | 9 | 1 | 16 | 13 | 4
CC[C@H]1OC(=O)[C@@H](C)[C@H](O[C@H]2CC(C)(OC)[C@@H](O)[C@@H](C)O2)[C@H](C)[C@@H](O[C@H]2O[C@@H](C)C[C@@H](N(C)C)[C@@H]2O)C(C)(O)C[C@@H](C)C(=O)[C@H](C)[C@@H](O)[C@]1(C)O (some centres not stated) | 0 | -8 | -5 | 3 | -12
CC1CCN(C(=O)c2cn(-c3cc(N4CCC(C)CC4)ncn3)cn2)CC1 | -1 | 3 | 14 | 28 | 71*
O=C(CN1CCC(c2nc(-c3ccncc3)no2)CC1)Nc1ccccc1Cl | -9 | -1 | 1 | 17 | 10
O=[N+]([O-])c1ccc(C(c2ccc[nH]2)c2ccc[nH]2)cc1 | -22 | 37* | 1 | -55 | -1
Cc1nc(-c2ccc(NC(=O)N3CCCc4ccccc43)cc2)no1 | 19 | 7 | -1 | -32 | 3
CCCn1cnc2nc(CSc3ccccc3NC(=O)C(C)C)cc(=O)n21 | -23 | -4 | -4 | -8 | -6
O=c1[nH]c2ccccc2c(=O)n1CCc1nc(-c2ccncc2)no1 | 3 | -11 | -7 | 7 | -6
O=C(CN1CCC2(CC1)N=C(c1ccc(F)cc1)C(=O)N2)Nc1ccc(F)c(F)c1 | 6 | 1 | 11 | 44* | 12
O=C(O)C(=O)Nc1cc(Cl)cc(Cl)c1 | 0 | 0 | 0 | 4 | -4
CC(C)(C)OC(=O)N1C[C@@H]2C[C@@]3(C)[C@H](CCC[C@@H]13)N2C(=O)c1ncccn1 | 14 | 6 | 6 | 13 | 9
O=C(CCc1c[nH]c2ccccc12)Nc1ccc(N2CCOCC2)cc1 | 8 | 60* | 4 | 33* | 62*
Cc1cccc(Nc2cncc(C3CCCN3S(=O)(=O)N3CCOCC3)n2)n1 (configuration not stated) | 10 | 4 | 0 | -29 | 5
O=C(c1ccc(Cl)cc1)[C@@H]1[C@H](C(=O)OC(c2ccccc2)c2ccccc2)N2c3ccccc3C=CC2[C@@]12C(=O)Nc1ccccc12 (some centres not stated) | 52* | -11 | -38 | -312 | -86
CC(C)CCn1c(=O)c2ccccc2n2c(CCC(=O)NC3CCCCCC3)nnc12 | 27 | 41* | 38* | 50* | 16
Cc1cccc(CNS(=O)(=O)c2ccc(-c3cc(C)no3)s2)c1 | 3 | 36* | 11 | 29 | 16
C[C@]12C(=O)N(CCc3ccc(F)cc3)CC(=O)N1CCc1c2[nH]c2ccccc12 | 2 | 10 | 2 | 4 | 8
Cc1csc(NC(=O)c2c[nH]c3ccc(F)cc3c2=O)n1 | 85* | -61 | -70 | -174 | -92
O=c1cc(-c2ccncc2)nc(C2CCCN(Cc3cccc(F)c3)C2)[nH]1 (configuration not stated) | -6 | 2 | -1 | 8 | 2
